Records with an inconclusive call do not appear. The source made the active and inactive calls. Unless noted, the call rests on the fitted dose curve; in most records, active means well fitted curve in the direction sought with a large enough effect in the repeat runs; inconclusive means weak or mixed curves; inactive means no such curve, though single readings can be large; an effect the other way counts as inactive or inconclusive.
Legend:
[1] = target: Peroxisome proliferator-activated receptor gamma (Homo sapiens) (UniProt P37231); experiment: qHTS assay to identify small molecule antagonists of the peroxisome proliferator-activated receptor gamma (PPARg) signaling pathway (AID 743191; calls by dose curve; further: series mostly up to about 63 µM; nearly all actives have a fitted effect of over 30% in size)
Peroxisome proliferator-activated receptor gamma (Homo sapiens), sequence (P37231 whole entry, looked up): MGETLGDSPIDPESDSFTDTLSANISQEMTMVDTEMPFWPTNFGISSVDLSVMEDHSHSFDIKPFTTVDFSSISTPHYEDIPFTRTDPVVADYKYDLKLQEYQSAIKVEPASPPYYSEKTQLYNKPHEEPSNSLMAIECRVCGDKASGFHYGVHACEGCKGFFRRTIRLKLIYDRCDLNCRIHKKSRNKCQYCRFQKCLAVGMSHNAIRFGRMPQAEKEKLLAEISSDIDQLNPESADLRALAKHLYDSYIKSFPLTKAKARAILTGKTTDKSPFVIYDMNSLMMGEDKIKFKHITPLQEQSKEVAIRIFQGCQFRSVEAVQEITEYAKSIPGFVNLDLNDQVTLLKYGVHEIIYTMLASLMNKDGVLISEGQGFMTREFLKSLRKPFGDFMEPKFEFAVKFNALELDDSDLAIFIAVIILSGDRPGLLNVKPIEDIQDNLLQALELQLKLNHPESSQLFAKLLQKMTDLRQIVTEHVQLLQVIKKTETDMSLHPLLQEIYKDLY
Method in brief: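 GeneBLAzer PPARg UAS-bla HEK293H cells carrying a UAS-driven beta-lactamase reporter were plated at 3000 cells/well, preincubated 5 h at 37C, then given compound for 17 h at 37C; LiveBLAzer B/G FRET substrate was read after 1 h at room temperature.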

[2] = qHTS assay to identify small molecule antagonists of the peroxisome proliferator-activated receptor gamma (PPARg) signaling pathway - cell viability counter screen (AID 743194); details: Potency: co-treated with 50 nM rosiglitazone; further: nearly all actives have a fitted effect of over 55% in size
Method in brief: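 PPARg-UAS-bla HEK293H cells were plated, rested 5 h at 37 C, then treated with compounds plus rosiglitazone (50 nM final) for 17 h at 37 C; viability was then read by CellTiter-Glo luminescence after 30 min at room temperature.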

[3] = qHTS assay for small molecule agonists of the antioxidant response element (ARE) signaling pathway - cell viability counter screen (AID 743203; calls by dose curve; further: nearly all actives have a fitted effect of over 55% in size)
Method in brief: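 Seeded at 2,000 cells/well, ARE-bla HepG2 cells were incubated 5 hrs before compound addition. After 16 hrs of treatment at 37C with 5% CO2, CellTiter-Glo reagent was added and luminescence read 30 min later.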

[4] = qHTS assay for small molecule activators of the heat shock response signaling pathway (AID 743210; active means well fitted activation curve with a large enough effect in the signal ratio in the repeat runs, with a control signal flat, not every such curve was filed as active; the % refers to the signal ratio;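 further: HeLa cells with beta-lactamase reporter driven by heat shock elements; series mostly up to about 63 µM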)
Method in brief: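 Reporter gene assay: HeLa cells stably bearing an HSE-bla construct, compound treatment 5 h at 37 C, LiveBLAzer substrate 2.5 h at RT, fluorescence intensity.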

[5] = qHTS assay to identify small molecule agonists of the peroxisome proliferator-activated receptor delta (PPARd) signaling pathway - cell viability counter screen (AID 743211); further: nearly all actives have a fitted effect of over 55% in size
Method in brief: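 HEK293H PPARd-bla, 3000 cells/well; 5 h preincubation 37C/5% CO2; cpd in DMSO, 17 h 37C; B/G FRET substrate 2 h RT; CellTiter-Glo 30 min RT, luminescence.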

[6] = target: Peroxisome proliferator-activated receptor delta (Homo sapiens) (UniProt Q03181); experiment: qHTS assay to identify small molecule agonists of the peroxisome proliferator-activated receptor delta (PPARd) signaling pathway (AID 743212; calls by dose curve)
Peroxisome proliferator-activated receptor delta (Homo sapiens), sequence (Q03181 whole entry, looked up): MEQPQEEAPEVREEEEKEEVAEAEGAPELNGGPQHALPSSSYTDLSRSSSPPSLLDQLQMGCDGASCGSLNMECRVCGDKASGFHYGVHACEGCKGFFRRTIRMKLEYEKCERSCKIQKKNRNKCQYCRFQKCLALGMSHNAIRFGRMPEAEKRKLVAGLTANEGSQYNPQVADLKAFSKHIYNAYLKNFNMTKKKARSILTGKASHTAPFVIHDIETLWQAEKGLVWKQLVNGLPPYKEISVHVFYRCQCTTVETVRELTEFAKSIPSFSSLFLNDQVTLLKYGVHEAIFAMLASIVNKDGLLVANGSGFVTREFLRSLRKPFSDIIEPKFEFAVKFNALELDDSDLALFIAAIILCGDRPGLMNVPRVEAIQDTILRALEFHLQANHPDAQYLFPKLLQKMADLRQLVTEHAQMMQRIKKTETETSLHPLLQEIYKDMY
Method in brief: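 A PPARd-bla HEK293H line with beta-lactamase under an Upstream Activator Sequence is treated with compounds at 37 C. Substrate loading for 2 h at room temperature precedes the fluorescence measurement.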

[7] = qHTS assay to identify small molecule antagonists of the peroxisome proliferator-activated receptor delta (PPARd) signaling pathway - cell viability counter screen (AID 743213); further: nearly all actives have a fitted effect of over 50% in size
Method in brief: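 In this counter screen, HEK293H cells carrying a UAS-beta-lactamase reporter are co-treated with test compounds and 300 nM L165041 (final) for 17 h at 37 C; cell viability is quantified by CellTiter-Glo luminescence.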

[8] = target: Peroxisome proliferator-activated receptor delta (Homo sapiens) (UniProt Q03181); experiment: qHTS assay to identify small molecule antagonists of the peroxisome proliferator-activated receptor delta (PPARd) signaling pathway (AID 743215; active means well fitted inhibition curve with a large enough effect in the signal ratio in the repeat runs, not every such curve was filed as active; the % refers to the signal ratio;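 further: cells stimulated with agonist L165041 at 300 nM final during compound exposure; series mostly up to about 62 µM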)
Method in brief: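 Inhibition of L165041-driven (300 nM final) PPARd signaling is scored in HEK293H UAS-bla cells. Exposure lasts 17 h at 37 C; beta-lactamase activity is then read by FRET substrate fluorescence after 2 h at room temperature.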

[9] = qHTS assay to identify small molecule agonists of the farnesoid-X-receptor (FXR) signaling pathway - cell viability counter screen (AID 743218); further: nearly all actives have a fitted effect of over 45% in size
Method in brief: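 Cytotoxicity counter-screen run in parallel, same wells: FXR-UAS-bla HEK 293T cells dosed 16 h at 37 C, viability read by CellTiter-Glo luminescence after 30 min at room temperature.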

[10] = qHTS assay to identify small molecule antagonists of the farnesoid-X-receptor (FXR) signaling pathway - cell viability counter screen (AID 743221; active means well fitted cell-killing curve with a large enough effect in the repeat runs, not every such curve was filed as active; further: nearly all actives have a fitted effect of over 50% in size)
Method in brief: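 Luminescence from CellTiter-Glo measures cytotoxicity in GeneBLAzer FXR-UAS-bla HEK 293T cells. Cells were exposed to compounds with 50 uM chenodeoxycholic acid (final) for 16 h at 37 C, in wells also used for the reporter readout.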

[11] = target: Vitamin D3 receptor (Homo sapiens) (UniProt P11473); experiment: qHTS assay to identify small molecule agonists of the vitamin D receptor (VDR) signaling pathway (AID 743222; calls by dose curve)
Vitamin D3 receptor (Homo sapiens), sequence (P11473 whole entry, looked up): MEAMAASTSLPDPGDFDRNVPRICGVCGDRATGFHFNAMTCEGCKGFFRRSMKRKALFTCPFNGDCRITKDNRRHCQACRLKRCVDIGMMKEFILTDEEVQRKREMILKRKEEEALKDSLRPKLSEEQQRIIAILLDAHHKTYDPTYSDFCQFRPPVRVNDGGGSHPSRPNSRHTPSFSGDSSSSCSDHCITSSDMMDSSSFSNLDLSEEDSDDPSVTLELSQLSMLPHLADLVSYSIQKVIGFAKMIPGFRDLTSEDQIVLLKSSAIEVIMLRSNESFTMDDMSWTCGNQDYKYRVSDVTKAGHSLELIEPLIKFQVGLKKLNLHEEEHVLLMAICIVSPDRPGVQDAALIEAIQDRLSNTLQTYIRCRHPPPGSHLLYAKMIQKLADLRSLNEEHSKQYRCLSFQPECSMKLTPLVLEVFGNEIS
Method in brief: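 Quantitative HTS agonist-mode screen: compounds in DMSO were pin-transferred onto VDR-bla cells and incubated 16 h at 37C, 5% CO2. Reporter activity was detected with LiveBLAzer B/G FRET substrate after 2 h at room temperature.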

[12] = target: Vitamin D3 receptor (Homo sapiens) (UniProt P11473); experiment: qHTS assay to identify small molecule antagonists of the vitamin D receptor (VDR) signaling pathway (AID 743223; active means well fitted inhibition curve with a large enough effect in the signal ratio in the repeat runs, not every such curve was filed as active; the % refers to the signal ratio)
Method in brief: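 Antagonist mode uses 1alpha,25-dihydroxyvitamin D3 at 3 nM final as stimulus. VDR-bla cells receive compounds in DMSO, incubate 16 h at 37C, then a beta-lactamase FRET substrate for 2 h at room temperature before fluorescence measurement.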

[13] = qHTS assay to identify aromatase inhibitors - cell viability counter screen (AID 743084);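 further: cells stimulated with testosterone during compound exposure; nearly all actives have a fitted effect of over 55% in size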
[14] = qHTS assay for small molecule agonists of the antioxidant response element (ARE) signaling pathway (AID 743202; active means well fitted activation curve with a large enough effect in the signal ratio in the repeat runs, not every such curve was filed as active; the % refers to the signal ratio)
Method in brief: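 Compounds delivered in DMSO to ARE-bla HepG2 cells (2,000 cells/well, pre-incubated 5 h) and left 16 h at 37 C. LiveBLAzer B/G FRET substrate then added for 2 h at RT before fluorescence reading.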

[15] = qHTS assay for small molecule activators of the heat shock response signaling pathway - cell viability counter screen (AID 743209); further: nearly all actives have a fitted effect of over 50% in size
Method in brief: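 First, HSE-bla HeLa cells were seeded at 1500 cells/well and kept overnight at 37 C. Next, compounds were pinned in and incubated 5 h. After the FRET substrate step, CellTiter-Glo was added and luminescence read 30 min later.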

[16] = target: Bile acid receptor (Homo sapiens) (UniProt Q96RI1); experiment: qHTS assay to identify small molecule agonists of the farnesoid-X-receptor (FXR) signaling pathway (AID 743220; active means well fitted activation curve with a large enough effect in the signal ratio in the repeat runs, not every such curve was filed as active; the % refers to the signal ratio)
Bile acid receptor (Homo sapiens), sequence (Q96RI1 whole entry, looked up): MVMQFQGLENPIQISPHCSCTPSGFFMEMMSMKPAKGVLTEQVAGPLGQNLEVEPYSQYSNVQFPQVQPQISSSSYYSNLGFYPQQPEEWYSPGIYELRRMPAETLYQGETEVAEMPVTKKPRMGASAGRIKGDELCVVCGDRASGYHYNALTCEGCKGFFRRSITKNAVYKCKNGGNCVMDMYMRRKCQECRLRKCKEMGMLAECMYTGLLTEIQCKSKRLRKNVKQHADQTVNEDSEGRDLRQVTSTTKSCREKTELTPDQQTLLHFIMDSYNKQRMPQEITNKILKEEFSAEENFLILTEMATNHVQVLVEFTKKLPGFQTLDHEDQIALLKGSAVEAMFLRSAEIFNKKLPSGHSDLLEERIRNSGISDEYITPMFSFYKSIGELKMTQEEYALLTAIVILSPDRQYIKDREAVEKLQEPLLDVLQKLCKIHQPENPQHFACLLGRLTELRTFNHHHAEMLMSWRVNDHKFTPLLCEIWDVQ
Method in brief: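 Beta-lactamase reporter under UAS control in GeneBLAzer FXR HEK 293T cells (5000/well) measured with LiveBLAzer FRET substrate after 2 h at room temperature. Compound exposure lasted 16 h at 37C.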

[17] = target: Aryl hydrocarbon receptor (Homo sapiens) (UniProt P35869); experiment: qHTS assay to identify small molecule that activate the aryl hydrocarbon receptor (AhR) signaling pathway (AID 743085);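 further: HG2L7.5c1 human HepG2 liver cells with stably integrated DRE-driven firefly reporter; series mostly up to about 70 µM; nearly all actives have a fitted effect of over 15% in size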
Aryl hydrocarbon receptor (Homo sapiens), sequence (P35869 whole entry, looked up): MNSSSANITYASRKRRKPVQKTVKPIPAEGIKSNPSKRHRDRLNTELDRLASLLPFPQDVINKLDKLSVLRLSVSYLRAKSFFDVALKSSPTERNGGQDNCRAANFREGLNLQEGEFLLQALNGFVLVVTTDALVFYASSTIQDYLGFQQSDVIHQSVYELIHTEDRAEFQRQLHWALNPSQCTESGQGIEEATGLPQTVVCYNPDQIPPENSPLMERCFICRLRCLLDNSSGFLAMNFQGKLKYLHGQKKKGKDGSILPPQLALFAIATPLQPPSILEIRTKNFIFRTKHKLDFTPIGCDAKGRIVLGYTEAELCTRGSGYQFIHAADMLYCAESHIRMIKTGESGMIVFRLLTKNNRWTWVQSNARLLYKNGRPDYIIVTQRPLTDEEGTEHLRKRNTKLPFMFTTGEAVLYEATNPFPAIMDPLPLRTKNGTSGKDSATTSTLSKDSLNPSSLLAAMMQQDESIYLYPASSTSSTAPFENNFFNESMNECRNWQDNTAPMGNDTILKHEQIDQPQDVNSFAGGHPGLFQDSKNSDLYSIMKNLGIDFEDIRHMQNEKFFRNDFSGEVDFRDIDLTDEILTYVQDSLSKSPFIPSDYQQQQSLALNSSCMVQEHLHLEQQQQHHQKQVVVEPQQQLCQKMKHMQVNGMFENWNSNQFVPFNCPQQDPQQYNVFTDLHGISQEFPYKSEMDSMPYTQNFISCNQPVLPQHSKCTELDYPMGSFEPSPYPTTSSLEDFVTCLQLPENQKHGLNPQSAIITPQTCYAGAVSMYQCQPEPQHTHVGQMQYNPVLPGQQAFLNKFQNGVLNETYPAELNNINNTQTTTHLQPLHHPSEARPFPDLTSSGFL
Method in brief: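 Cell line HG2L7.5c1 (human hepatoma, 20× DRE-luc). Plated, 5 h 37C, compound/DMSO added, 24 h 37C. CellTiter-Fluor 30 min 37C → fluorescence; then ONE-Glo 30 min RT → luminescence.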

[18] = qHTS assay to identify small molecule that activate the aryl hydrocarbon receptor (AhR) signaling pathway - cell viability counter screen (AID 743086);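 further: HepG2 liver cells carrying the AhR DRE luciferase reporter; series mostly up to about 70 µM; nearly all actives have a fitted effect of over 45% in size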
Method in brief: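 HepG2-AhR-luc (HG2L7.5c1) cells, 4000/well, were preincubated 5 h at 37C, exposed to compound in qHTS format for 24 hr at 37C, then given CellTiter-Fluor for 30 min; viability was read as fluorescence in the reporter wells.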

[19] = target: Peroxisome proliferator-activated receptor gamma (Homo sapiens) (UniProt P37231); experiment: qHTS assay to identify small molecule agonists of the peroxisome proliferator-activated receptor gamma (PPARg) signaling pathway (AID 743094; active means well fitted activation curve with a large enough effect in the signal ratio in the repeat runs, not every such curve was filed as active; the % refers to the signal ratio)
Method in brief: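 Quantitative HTS agonist mode: stable HEK293H line with UAS-beta-lactamase reporter under PPARg control, 17 h compound exposure at 37C, fluorescence after 1 h FRET substrate loading at room temperature.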

[20] = target: Bile acid receptor (Homo sapiens) (UniProt Q96RI1); experiment: qHTS assay to identify small molecule antagonists of the farnesoid-X-receptor (FXR) signaling pathway (AID 743217; active means well fitted inhibition curve with a large enough effect in the signal ratio in the repeat runs, not every such curve was filed as active; the % refers to the signal ratio)
Method in brief: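 Antagonist mode against 50 uM (final) chenodeoxycholic acid stimulation in FXR-bla HEK 293T cells, 16 h at 37 °C. Inhibition detected as reduced beta-lactamase activity via LiveBLAzer B/G FRET fluorescence after 2 h at room temperature.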

Measured: Potency

ClCCN1CCCC1
not listed: [13] | [14] | [15] | [16] | [17] | [18] | [19] | [20]
inactive: all other assays above

C[C@H](CN1CCOCC1)C(C(=O)N1CCCC1)(c1ccccc1)c1ccccc1
not listed: [1] | [10] | [12] | [17] | [18] | [19] | [20]
inactive: all other assays above

CCC(C)C(C)(COC(N)=O)COC(N)=O (stereo not drawn)
inactive: [1] | [2] | [14] | [15] | [4] | [5] | [7] | [9]

C=CCC1(C(C)CC)C(=O)NC(=O)NC1=O (stereo not drawn)
inactive: [1] | [2] | [3] | [15] | [5] | [6] | [8] | [9] | [10] | [11] | [12]

NC(=O)CS(=O)C(c1ccccc1)c1ccccc1 (stereo not drawn)
not listed: [6] | [8] | [11] | [12] | [13] | [14] | [16] | [20]
inactive: all other assays above

CCc1ccc(C2CCNCC2)cc1
not listed: [11] | [12] | [13] | [16] | [17] | [18] | [19] | [20]
inactive: all other assays above

C=C1C[C@@H]2[C@H](CC[C@]3(C)C(=O)CC[C@@H]23)[C@@]2(C)C=CC(=O)C=C12
not listed: [1] | [4] | [6] | [8] | [12] | [13] | [14] | [16]
inactive: all other assays above

CC(Cc1ccccc1)NCCCCl (stereo not drawn)
not listed: [1] | [3] | [13] | [16] | [17] | [18] | [19] | [20]
inactive: all other assays above

CCOC(=O)COc1ccc(Cl)cc1Cl
not listed: [1] | [11] | [12] | [13] | [16] | [17] | [19] | [20]
inactive: all other assays above

CC(C)c1ccc(O)cc1
not listed: [1] | [8] | [14] | [16] | [17] | [19] | [20]
inactive: all other assays above

CCOP(=S)(OCC)SCCl
not listed: [6] | [8] | [12] | [13] | [17]
inactive: all other assays above

CCC(CC)(CNC(=O)CCCO)c1cccc(OC)c1
inactive: [2] | [3] | [15] | [4] | [6] | [7] | [9] | [10] | [11] | [12]

CC(=O)OCC1=C(C(=O)O)N2C(=O)[C@@H](N)[C@H]2SC1
not listed: [1] | [4] | [7] | [10] | [15] | [16] | [17] | [19]
inactive: all other assays above

CNC(=O)NC(O)C(Cl)(Cl)Cl (stereo not drawn)
not listed: [1] | [7] | [16] | [17] | [19] | [20]
inactive: all other assays above

— PubChem BioAssay (Tox21)
